LYPLA2 inh – counter-screen for PME1 inhibitors: inhibitors of human LYPLA2 | inhibition, % at 5.9 µM | AID 2177 | 320,000 compounds, 0.38% hits | recombinant LYPLA2, FP-Rh probe fluorescence polarization;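 active means inhibition above the screen-wide mean plus 3 SD, limit set per campaign, cut at about 26% in these data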
Target sequence (O95372 whole entry, looked up): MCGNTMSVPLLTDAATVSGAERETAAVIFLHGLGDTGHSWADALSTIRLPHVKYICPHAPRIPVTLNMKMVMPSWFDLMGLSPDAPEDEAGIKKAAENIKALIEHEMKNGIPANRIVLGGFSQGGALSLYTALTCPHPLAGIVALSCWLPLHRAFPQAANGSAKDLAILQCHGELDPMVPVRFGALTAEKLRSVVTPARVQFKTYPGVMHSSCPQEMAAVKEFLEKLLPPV
PAD4 inh – blocks human protein arginine deiminase 4; Q9UM07; recombinant PAD4, RCA probe fluorescence polarization; 330,000 compounds, 0.41% hits; inhibition, % at 6.36 µM;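 active means percent inhibition above a cutoff equal to the mean of all tested compounds plus 3 SD, cut at about 15% in these data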
ZTA DNA inh – counter-screen for EBNA-1 inhibitors: inhibitors of Epstein-Barr virus ZTA | inhibition, % at 11 µM | ZTA-DNA binding, fluorescence polarization | 320,000 compounds, 0.15% hits | P03206 | AID 2234; in the data active means inhibition above about 33%
Target sequence (P03206 whole entry, looked up): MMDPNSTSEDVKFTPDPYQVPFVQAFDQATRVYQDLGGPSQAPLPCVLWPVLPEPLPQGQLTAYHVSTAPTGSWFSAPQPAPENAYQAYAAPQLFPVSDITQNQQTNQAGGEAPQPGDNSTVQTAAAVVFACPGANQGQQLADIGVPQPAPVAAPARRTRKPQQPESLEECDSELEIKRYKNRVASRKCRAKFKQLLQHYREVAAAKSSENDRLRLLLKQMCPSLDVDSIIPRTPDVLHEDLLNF
GSTO1 inh – counter-screen for RBBP9 inhibitors: inhibitors of human GSTO1. recombinant GSTO1, activity-based probe fluorescence polarization. inhibition, % at 5.96 µM. 300,000 compounds, 1.1% hits;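 active means inhibition above the campaign mean inhibition plus 3 SD, cut at about 35% in these data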
EBNA-1 inhibitor – blocks EBNA-1 binding to DNA | inhibition, % at 14.8 µM | 300,000 compounds, 0.34% hits | EBNA-1 DNA binding, fluorescence polarization | AID 1950; in the data active means inhibition above about 28%
LYPLA1 inh – LYPLA1 (human) inhibition in PME1 counter-screen; AID 2174; recombinant LYPLA1, FP-Rh probe fluorescence polarization; 320,000 compounds, 0.16% hits; inhibition, % at 5.9 µM; O75608;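 active means inhibition above the mean of all tested compounds plus 3 SD, set per campaign, cut at about 14% in these data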;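 further: inhibitors block serine hydrolase probe labeling of LYPLA1 so polarization falls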
Target sequence (O75608 whole entry, looked up): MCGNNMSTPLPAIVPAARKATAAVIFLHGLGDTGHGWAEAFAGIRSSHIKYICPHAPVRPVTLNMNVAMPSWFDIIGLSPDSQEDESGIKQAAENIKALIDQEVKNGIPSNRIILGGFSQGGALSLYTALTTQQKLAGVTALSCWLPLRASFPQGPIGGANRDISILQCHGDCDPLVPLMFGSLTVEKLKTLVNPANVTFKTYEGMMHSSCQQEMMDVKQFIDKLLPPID
EBNA-1 confirm – EBNA-1 (EBV) inhibition, confirmation; shares compounds with EBNA-1 inhibitor; Recombinant EBNA-1 DBD, Cy5-DNA fluorescence polarization; inhibition, % at 14.8 µM; 830 compounds, 35% hits;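 active means mean inhibition across replicates above a set limit taken from the earlier primary screen, cut at about 28% in these data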
ZTA counter trip – counter-screen for EBNA-1 inhibitors: Epstein-Barr virus ZTA inhibitors, triplicate; shares compounds with EBNA-1 inhibitor; Zta-ZRE DNA binding, Cy5 fluorescence polarization; inhibition, % at 11.1 µM; 830 tested, under 10 active; AID 2328;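 active means mean inhibition over triplicates above a set limit taken from the primary EBNA-1 screen, cut at about 37% in these data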;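 further: purified full length Zta protein with Cy5 labeled ZRE DNA probe; inhibitors lower polarization by freeing the labeled DNA probe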
Of the large screens only hits and unclear results are named; the others gave an inactive call (follow-up assays come after a bar, where shown). Shown are actives, neighbours in structure and some others; about 1.7% of the full set was active somewhere.

CCOc1ccc2nc(SCC(=O)NNC(=O)c3ccco3)c(C)cc2c1	EBNA-1 inhibitor 57 | EBNA-1 confirm 42 | ZTA counter trip inactive
Cc1ccccc1OCc1nnc(SCC(=O)Nc2ccc3nc(SCC(=O)Nc4ccccc4)sc3c2)n1C	EBNA-1 inhibitor 44.1 | EBNA-1 confirm 43.0 | ZTA counter trip inactive
C[C@H]1c2cccc(O)c2C(=O)C2C(=O)C3(O)C(=O)C(C(N)=O)C(=O)[C@@H](N(C)C)[C@@H]3[C@@H](O)[C@@H]21 (stereo partly drawn)	none (no result: LYPLA2 inh, ZTA DNA inh, GSTO1 inh, EBNA-1 inhibitor, LYPLA1 inh)
c1ccc2c(c1)OCCOCCOCCOCCOCCOc1ccccc1OCCOCCOCCO2	none
O=C(Nc1ccccc1F)c1cc2c(s1)-c1ccccc1S(=O)(=O)C2	EBNA-1 inhibitor 53 | EBNA-1 confirm 57 | ZTA counter trip inactive
CCOC(=O)C1=C(C)N(c2ccc(OCC)cc2)C(=O)/C1=C\c1ccco1	none
CCCc1cc(=O)[nH]c(SCCCCN2C(=O)c3ccccc3C2=O)n1	none
COc1ccc(-c2cc(C(=O)Nc3c(C)nn(Cc4ccccc4Cl)c3C)no2)cc1	EBNA-1 inhibitor 49.4 | EBNA-1 confirm 41.0 | ZTA counter trip inactive
O=C(Nc1cccc(-c2cnc3ccccc3n2)c1)c1ccccc1	EBNA-1 inhibitor 40 | EBNA-1 confirm inactive | ZTA counter trip inactive
O=C(COC(=O)c1cc(=O)[nH]c2ccccc12)NCc1ccccc1Cl	none (no result: LYPLA2 inh, ZTA DNA inh, GSTO1 inh, EBNA-1 inhibitor, LYPLA1 inh)
COc1ccc(-c2cc(C(=O)Nc3cnn(Cc4ccccc4C)c3)no2)cc1OC	EBNA-1 inhibitor 36.5 | EBNA-1 confirm inactive | ZTA counter trip inactive
NS(=O)(=O)c1ccc(NC(=O)c2ccc(S(=O)(=O)N3CCc4ccccc43)cc2)cc1	EBNA-1 inhibitor 93.9 | EBNA-1 confirm inactive | ZTA counter trip inactive
COC(=O)c1cc(NC(=O)C2CCCN(S(=O)(=O)c3c(C)n[nH]c3C)C2)cc(C(=O)OC)c1 (stereo not drawn)	EBNA-1 inhibitor 27.6 | EBNA-1 confirm inactive | ZTA counter trip inactive
COc1ccc(S(=O)(=O)N(C)C)cc1NC(=O)CSC(C)C(=O)Nc1cc(C)on1 (stereo not drawn)	none (no result: GSTO1 inh, EBNA-1 inhibitor)
COc1ccc(C(=O)Nc2ccccc2C(=O)NC(Cc2ccc(O)cc2)C(=O)NNC(=O)c2ccccc2)cc1 (stereo not drawn)	EBNA-1 inhibitor 82 | EBNA-1 confirm inactive | ZTA counter trip inactive
Cc1ccc(NC(=S)N/N=C/c2c(C)nn(-c3ccccc3)c2N2CCCC2)cc1	EBNA-1 inhibitor 39 | EBNA-1 confirm inactive | ZTA counter trip inactive
c1ccc(-c2csc(-c3ccc(-c4csnn4)cc3)n2)cc1	EBNA-1 inhibitor 57 | EBNA-1 confirm 46 | ZTA counter trip inactive
Cc1cc(=O)oc2c(C)c(OCC(=O)N3CCN(c4ccccc4)CC3)ccc12	none
COc1ccc(S(=O)(=O)N2CCOCC2)cc1NC(=O)c1cccc(Cl)c1	EBNA-1 inhibitor 40.5 | EBNA-1 confirm inactive | ZTA counter trip inactive
O=c1c2ccccc2ncn1Cc1cccc2ccccc12	none
O=c1cc(-c2cccc3ccccc23)[nH][nH]1	none
CS(=O)(=O)c1ccc(Cl)c(NC(=O)Cc2c(F)cccc2Cl)c1	EBNA-1 inhibitor 44 | EBNA-1 confirm 30 | ZTA counter trip inactive
Cc1cccn2c(=O)c(C=O)c(N3CCSCC3)nc12	none
COc1ccc(S(=O)(=O)N2CCOCC2)cc1NC(=O)c1ccc(Cl)cc1	EBNA-1 inhibitor 44.2 | EBNA-1 confirm 32.1 | ZTA counter trip inactive
COc1ccccc1C(CNC(=O)c1cc(S(=O)(=O)N2CCOCC2)ccc1C)N1CCCC1 (stereo not drawn)	none (no result: GSTO1 inh, EBNA-1 inhibitor)
O=C1Nc2c(Br)cccc2C1=O	none (no result: LYPLA2 inh, ZTA DNA inh, GSTO1 inh, EBNA-1 inhibitor, LYPLA1 inh)
Cc1ccc(-c2nnc(NCc3nc4ccccc4[nH]3)c3ccccc23)cc1S(=O)(=O)N(C)C	EBNA-1 inhibitor 93 | EBNA-1 confirm 37 | ZTA counter trip inactive
O=C(Nc1cccc(S(=O)(=O)NC2=NCCCCC2)c1)c1cc(-c2ccco2)nc2ccccc12	EBNA-1 inhibitor 38.7 | EBNA-1 confirm inactive | ZTA counter trip inactive
O=C(NC(=S)NCc1nc2ccccc2[nH]1)c1ccc(F)cc1	EBNA-1 inhibitor 33 | EBNA-1 confirm inactive | ZTA counter trip inactive
O=C(Nc1nnc(CC(c2ccccc2)c2ccccc2)s1)c1ccco1	EBNA-1 inhibitor 37 | EBNA-1 confirm inactive | ZTA counter trip inactive
Cc1ccc(OCC(=O)Nc2cccc(S(=O)(=O)N3CCCCCC3)c2)cc1C	none
Cc1cc(F)ccc1S(=O)(=O)Nc1ccc(O)c(Sc2ncn[nH]2)c1	none
C=CCNC(=O)c1ccc(Cn2c(=S)[nH]c3cc4c(cc3c2=O)OCO4)cc1	EBNA-1 inhibitor 32.9 | EBNA-1 confirm inactive | ZTA counter trip inactive
COc1ccccc1OCCn1cc(/C=C(\C#N)C(=O)NCc2cccs2)c2ccccc21	none
Cc1ccc(S(=O)(=O)N(C)c2ccc(OCC(=O)Nc3cccc(-n4cnnn4)c3C)cc2)cc1	none
CCOP(=O)(c1ccccc1)C(O)c1ccc(F)cc1 (stereo not drawn)	EBNA-1 inhibitor 103 | EBNA-1 confirm inactive | ZTA counter trip inactive
COc1ccc2c(c1O)C(=O)c1ccccc1C2=O	none
Cc1ccc(-c2nnc(NCc3nc4ccccc4[nH]3)c3ccccc23)cc1S(=O)(=O)N1CCOCC1	none
Cc1cccc(C(=O)Oc2ccccc2/C=N/Nc2ccc([N+](=O)[O-])cc2)c1	EBNA-1 inhibitor 34 | EBNA-1 confirm 41 | ZTA counter trip inactive
CC(C)Cn1c(N)c(C(=O)COC(=O)c2ccc3c(c2)OCCO3)c(=O)n(C)c1=O	EBNA-1 inhibitor 28.5 | EBNA-1 confirm 31.9 | ZTA counter trip inactive
COc1ccc(/C=C/C(=O)Oc2cccc(/C=N/NC(=O)c3cccc(F)c3)c2)cc1	EBNA-1 inhibitor 28.8 | EBNA-1 confirm inactive | ZTA counter trip inactive
CCC(=O)c1ccc(N2CCN(C(=O)COc3ccc(F)cc3)CC2)c(F)c1	EBNA-1 inhibitor 28.4 | EBNA-1 confirm inactive | ZTA counter trip inactive
NS(=O)(=O)c1ccc(NC(=O)/C=C/c2cn(-c3ccccc3)nc2-c2cccc(Cl)c2)cc1	EBNA-1 inhibitor 30 | EBNA-1 confirm 39 | ZTA counter trip inactive
COc1cccc(N2CCN(S(=O)(=O)c3cc4c(cc3Cl)NC(=O)CO4)CC2)c1	EBNA-1 inhibitor 32 | EBNA-1 confirm inactive | ZTA counter trip inactive
Cc1cc(NS(=O)(=O)c2c(C)c(C)cc(C)c2C)no1	none
CC(=O)Nc1ccc(NC(=O)CSc2ccc(-c3ccc4c(c3)OCO4)nn2)cc1	EBNA-1 inhibitor 49.0 | EBNA-1 confirm inactive | ZTA counter trip inactive

Bioassay records as filed in PubChem.
